# Measurements taken from the supplement of paper PMC10849652.
# The full data set covers some 7,900 targets. This sample favours those with a hit. About 0.6% of all pairs of compound and target were hits. Values without a mark were called inactive.
# Legend:
# Assay in all cases: log2 fold change, soluble protein after heating vs DMSO (PISA); higher = thermal stabilisation; K562 cells, 10 uM, 30 min; active = over 0.2 and 3.5 SD of the protein, either way, in both replicates (recomputed)
# [1] = compound: CC1=C(C=C(C=C1)NC(=O)C2=CC(=CC=C2)C(C)(C)C#N)NC3=CC4=C(C=C3)N=CN(C4=O)C
# Outline: (§1)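 K562 cells (2×10^6 cells/mL) were treated with 10 μM compound for 30 min, and aliquots were heated for 3 min over 48°C-58°C. Pooled aliquots were extracted in PBS with 0.5% NP-40 at 4°C, and the supernatant after 21,000xg for 90 min was measured by TMTpro 16plex LC-MS/MS with channel sums equalised. Reported thermal stability, relative to control samples and from duplicates, is a log2 fold change.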
# [2] = compound: CC1=C(C=C(C=C1)NC(=O)C2=CC(=CC=C2)N(C)C)NC(=O)C3=CC=C(C=C3)O
# Outline: as §1
# [3] = compound: CC1=CC=C(C=C1)SC2=C3C=C(SC3=CN=C2)C(=O)N
# Outline: as §1
# [4] = compound: CC1=NC(=CC=C1)C2=C(N=C(N2)C(C)(C)C)C3=CC4=NC=CN=C4C=C3
# Outline: as §1
# Nexturastat A = compound: CCCCN(Cc1ccc(C(=O)NO)cc1)C(=O)Nc1ccccc1 [Nexturastat A]
# Outline: as §1
# vemurafenib = compound: CCCS(=O)(=O)Nc1ccc(F)c(C(=O)c2c[nH]c3ncc(-c4ccc(Cl)cc4)cc23)c1F [vemurafenib]
# Outline: as §1
# [5] = compound: CCCS(=O)(=O)Nc1ccc(F)c(C(=O)c2c[nH]c3ncc(Cl)cc23)c1F
# Outline: as §1
# [6] = compound: CCCc1cc(C)[nH]c(=O)c1CNC(=O)c1cc(-c2ccnc(N3CCN(C)CC3)c2)cc2c1cnn2C(C)C
# Outline: as §1
# givinostat = compound: CCN(CC)Cc1ccc2cc(COC(=O)Nc3ccc(C(=O)NO)cc3)ccc2c1 [givinostat]
# Outline: as §1
# barasertib = compound: CCN(CCCOc1ccc2c(Nc3cc(CC(=O)Nc4cccc(F)c4)[nH]n3)ncnc2c1)CCOP(=O)(O)O [barasertib]
# Outline: as §1
# Sequence of UniProt Q96DT5 (Q96DT5 whole entry, looked up): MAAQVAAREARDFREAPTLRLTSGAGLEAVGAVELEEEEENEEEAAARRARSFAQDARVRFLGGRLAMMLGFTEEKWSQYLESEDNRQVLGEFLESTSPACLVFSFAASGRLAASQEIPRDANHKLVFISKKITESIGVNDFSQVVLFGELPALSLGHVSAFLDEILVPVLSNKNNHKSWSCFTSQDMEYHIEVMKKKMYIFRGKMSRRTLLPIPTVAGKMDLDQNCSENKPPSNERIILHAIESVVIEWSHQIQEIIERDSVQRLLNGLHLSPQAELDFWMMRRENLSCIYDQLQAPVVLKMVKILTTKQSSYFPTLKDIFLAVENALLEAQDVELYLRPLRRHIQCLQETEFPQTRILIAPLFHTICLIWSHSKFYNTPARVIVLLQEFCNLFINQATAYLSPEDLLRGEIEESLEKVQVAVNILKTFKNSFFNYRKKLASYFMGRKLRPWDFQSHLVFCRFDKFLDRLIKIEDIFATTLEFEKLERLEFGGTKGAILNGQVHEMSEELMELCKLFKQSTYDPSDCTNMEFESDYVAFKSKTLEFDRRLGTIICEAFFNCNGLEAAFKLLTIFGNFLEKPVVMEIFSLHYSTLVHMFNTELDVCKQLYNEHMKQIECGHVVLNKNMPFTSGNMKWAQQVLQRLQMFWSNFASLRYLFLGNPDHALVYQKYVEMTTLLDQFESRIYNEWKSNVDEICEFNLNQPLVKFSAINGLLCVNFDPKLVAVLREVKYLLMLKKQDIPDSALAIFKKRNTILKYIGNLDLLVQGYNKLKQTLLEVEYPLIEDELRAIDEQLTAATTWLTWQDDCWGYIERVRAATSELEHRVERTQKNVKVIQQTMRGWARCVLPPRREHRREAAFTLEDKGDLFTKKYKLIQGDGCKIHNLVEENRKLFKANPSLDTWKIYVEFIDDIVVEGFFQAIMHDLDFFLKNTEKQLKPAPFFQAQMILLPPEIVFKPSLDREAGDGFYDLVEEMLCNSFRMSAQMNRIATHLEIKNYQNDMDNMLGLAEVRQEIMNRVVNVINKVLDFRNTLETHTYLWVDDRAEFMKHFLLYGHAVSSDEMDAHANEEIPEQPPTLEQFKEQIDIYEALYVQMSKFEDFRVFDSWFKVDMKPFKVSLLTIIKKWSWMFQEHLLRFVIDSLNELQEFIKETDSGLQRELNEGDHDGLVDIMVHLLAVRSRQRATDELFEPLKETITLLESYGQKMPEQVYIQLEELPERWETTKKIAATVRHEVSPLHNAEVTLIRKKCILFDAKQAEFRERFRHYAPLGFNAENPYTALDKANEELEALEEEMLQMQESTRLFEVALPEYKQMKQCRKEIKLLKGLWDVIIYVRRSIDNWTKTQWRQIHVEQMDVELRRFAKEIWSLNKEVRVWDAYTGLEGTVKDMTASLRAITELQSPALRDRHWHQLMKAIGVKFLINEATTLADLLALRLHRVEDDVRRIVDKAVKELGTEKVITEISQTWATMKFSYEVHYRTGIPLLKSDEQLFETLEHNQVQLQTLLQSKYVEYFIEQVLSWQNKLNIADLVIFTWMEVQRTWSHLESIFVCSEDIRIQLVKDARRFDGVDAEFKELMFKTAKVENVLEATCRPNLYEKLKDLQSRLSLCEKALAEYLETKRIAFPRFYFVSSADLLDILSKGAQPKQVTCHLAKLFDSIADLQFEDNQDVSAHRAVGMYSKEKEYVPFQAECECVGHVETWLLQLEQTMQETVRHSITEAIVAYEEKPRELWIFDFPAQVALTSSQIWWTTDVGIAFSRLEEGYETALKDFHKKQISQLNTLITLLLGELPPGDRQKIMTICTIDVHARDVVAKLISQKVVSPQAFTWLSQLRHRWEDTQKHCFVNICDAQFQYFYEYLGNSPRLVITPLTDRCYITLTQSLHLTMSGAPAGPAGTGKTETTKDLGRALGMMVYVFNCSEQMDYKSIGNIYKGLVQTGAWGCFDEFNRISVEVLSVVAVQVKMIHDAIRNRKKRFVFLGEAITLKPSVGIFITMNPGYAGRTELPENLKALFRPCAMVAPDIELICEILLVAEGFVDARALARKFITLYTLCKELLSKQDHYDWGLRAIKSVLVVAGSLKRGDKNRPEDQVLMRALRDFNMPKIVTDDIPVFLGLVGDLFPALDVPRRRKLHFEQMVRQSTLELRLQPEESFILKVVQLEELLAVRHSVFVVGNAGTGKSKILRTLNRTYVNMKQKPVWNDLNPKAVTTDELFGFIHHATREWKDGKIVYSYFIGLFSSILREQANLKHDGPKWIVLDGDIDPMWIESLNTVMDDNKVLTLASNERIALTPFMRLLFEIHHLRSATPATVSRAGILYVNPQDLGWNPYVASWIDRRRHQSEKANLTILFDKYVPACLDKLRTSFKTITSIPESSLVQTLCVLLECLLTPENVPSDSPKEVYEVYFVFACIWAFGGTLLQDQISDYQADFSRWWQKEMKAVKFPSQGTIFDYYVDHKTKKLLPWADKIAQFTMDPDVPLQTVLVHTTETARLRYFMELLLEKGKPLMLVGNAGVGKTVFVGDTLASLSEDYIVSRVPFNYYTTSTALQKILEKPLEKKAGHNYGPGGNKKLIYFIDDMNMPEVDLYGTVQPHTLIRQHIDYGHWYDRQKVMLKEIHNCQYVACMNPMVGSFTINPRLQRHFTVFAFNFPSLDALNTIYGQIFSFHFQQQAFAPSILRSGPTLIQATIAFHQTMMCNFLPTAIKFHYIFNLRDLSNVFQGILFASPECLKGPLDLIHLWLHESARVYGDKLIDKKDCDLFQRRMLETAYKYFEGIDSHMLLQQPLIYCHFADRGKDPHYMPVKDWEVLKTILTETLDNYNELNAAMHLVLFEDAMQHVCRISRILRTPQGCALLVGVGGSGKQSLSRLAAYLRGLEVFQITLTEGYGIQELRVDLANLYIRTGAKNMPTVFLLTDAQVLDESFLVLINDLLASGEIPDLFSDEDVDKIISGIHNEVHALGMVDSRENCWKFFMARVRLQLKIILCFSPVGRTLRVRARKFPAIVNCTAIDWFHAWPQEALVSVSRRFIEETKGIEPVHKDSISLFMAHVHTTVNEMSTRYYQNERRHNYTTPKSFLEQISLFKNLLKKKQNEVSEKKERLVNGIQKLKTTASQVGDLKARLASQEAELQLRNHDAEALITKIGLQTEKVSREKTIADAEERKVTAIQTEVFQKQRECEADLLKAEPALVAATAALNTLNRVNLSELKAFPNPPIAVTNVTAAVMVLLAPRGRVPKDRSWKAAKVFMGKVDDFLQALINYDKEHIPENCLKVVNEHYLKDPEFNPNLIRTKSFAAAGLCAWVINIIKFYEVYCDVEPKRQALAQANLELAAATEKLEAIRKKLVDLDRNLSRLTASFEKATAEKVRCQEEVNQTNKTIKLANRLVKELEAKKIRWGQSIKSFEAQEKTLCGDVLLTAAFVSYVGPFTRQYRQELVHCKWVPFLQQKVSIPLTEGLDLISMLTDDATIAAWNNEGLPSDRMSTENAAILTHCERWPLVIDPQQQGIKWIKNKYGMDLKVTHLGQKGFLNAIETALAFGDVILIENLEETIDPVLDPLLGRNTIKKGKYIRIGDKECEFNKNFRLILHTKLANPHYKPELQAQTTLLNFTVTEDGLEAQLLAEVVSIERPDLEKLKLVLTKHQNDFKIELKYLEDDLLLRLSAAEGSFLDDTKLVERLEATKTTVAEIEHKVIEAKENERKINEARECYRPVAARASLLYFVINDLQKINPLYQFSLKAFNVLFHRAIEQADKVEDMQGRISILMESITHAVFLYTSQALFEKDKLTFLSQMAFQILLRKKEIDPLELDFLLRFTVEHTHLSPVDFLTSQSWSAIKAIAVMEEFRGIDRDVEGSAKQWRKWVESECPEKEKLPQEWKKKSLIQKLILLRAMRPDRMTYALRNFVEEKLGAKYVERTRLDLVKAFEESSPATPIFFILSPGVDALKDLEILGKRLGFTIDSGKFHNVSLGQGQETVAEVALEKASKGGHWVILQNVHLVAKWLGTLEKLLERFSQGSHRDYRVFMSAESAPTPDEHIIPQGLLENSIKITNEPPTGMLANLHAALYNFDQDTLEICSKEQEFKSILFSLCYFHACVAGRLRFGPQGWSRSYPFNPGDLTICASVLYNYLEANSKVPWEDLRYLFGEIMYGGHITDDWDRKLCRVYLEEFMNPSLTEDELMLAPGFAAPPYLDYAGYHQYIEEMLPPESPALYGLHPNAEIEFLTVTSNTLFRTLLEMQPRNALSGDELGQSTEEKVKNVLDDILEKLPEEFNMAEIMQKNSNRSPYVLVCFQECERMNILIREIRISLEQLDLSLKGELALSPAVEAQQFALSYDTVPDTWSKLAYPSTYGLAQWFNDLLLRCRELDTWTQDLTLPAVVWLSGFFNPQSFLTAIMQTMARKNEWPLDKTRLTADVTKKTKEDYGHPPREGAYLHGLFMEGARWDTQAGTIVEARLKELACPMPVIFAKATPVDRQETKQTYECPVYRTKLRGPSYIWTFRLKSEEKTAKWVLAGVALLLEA
# Sequence of UniProt Q9BQI3 (Q9BQI3 whole entry, looked up): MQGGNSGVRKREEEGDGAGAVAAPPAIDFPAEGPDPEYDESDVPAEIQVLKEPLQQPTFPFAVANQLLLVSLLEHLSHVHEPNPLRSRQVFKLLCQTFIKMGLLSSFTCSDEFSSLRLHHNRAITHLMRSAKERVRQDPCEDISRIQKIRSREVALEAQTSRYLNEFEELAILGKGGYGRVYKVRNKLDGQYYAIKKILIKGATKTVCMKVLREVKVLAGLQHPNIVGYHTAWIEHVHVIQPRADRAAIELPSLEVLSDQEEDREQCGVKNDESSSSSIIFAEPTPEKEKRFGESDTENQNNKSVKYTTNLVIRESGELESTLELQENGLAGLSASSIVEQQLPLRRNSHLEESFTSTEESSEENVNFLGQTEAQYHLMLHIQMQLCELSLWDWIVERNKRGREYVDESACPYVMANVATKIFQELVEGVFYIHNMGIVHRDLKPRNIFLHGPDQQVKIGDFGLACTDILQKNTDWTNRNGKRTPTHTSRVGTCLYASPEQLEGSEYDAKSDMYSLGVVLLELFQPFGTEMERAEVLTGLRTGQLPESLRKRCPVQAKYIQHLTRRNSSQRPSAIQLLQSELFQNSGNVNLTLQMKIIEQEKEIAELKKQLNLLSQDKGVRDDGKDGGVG
Target,log2 fold change [1],log2 fold change [2],log2 fold change [3],log2 fold change [4],log2 fold change (Nexturastat A),log2 fold change (vemurafenib),log2 fold change [5],log2 fold change [6],log2 fold change (givinostat),log2 fold change (barasertib)
DDX11 (UniProt Q96FC9),-0.04,0.052,-0.035,0.043,-0.011,-0.072,0,-0.006,-0.029,0.125
ERLIN2 (UniProt O94905),-0.045,-0.024,0.009,-0.037,0.104,-0.062,0.008,0.12,0.038,-0.003
DNAJC19 (UniProt Q96DA6),-0.02,0.001,0.043,0.069,-0.121,0.003,0.035,-0.013,0.005,0.007
EXOC7 (UniProt Q9UPT5),-0.116,-0.057,-0.014,-0.05,0.065,0.032,0.07,0.079,0.09,0.036
DHPS (UniProt P49366),-0.074,0.016,0.034,0.161,-0.079,0.067,0.008,-0.015,-0.001,0.01
FAAP100 (UniProt Q0VG06),-0.004,-0.001,-0.039,0.066,-0.327 (active),0,-0.033,0.167,0.024,0.051
EIF3J (UniProt O75822),0.01,-0.026,-0.005,0.039,-0.068,0.05,-0.022,0.004,0.011,0.046
EIF4E isoform 2 (UniProt P06730),0.044,-0.035,0.008,0.02,-0.078,0.078,0.109,-0.086,0.012,-0.07
EHD2 (UniProt Q9NZN4),-0.037,-0.026,-0.007,0.059,0.003,0.029,0.007,-0.024,0.024,0.03
EIF2AK1 (UniProt Q9BQI3),-0.027,-0.007,0.079,-0.019,-0.087,0.005,0.044,0.179,-0.051,-0.017
EFCAB14 (UniProt O75071),-0.034,0.061,0.022,-0.011,-0.032,-0.049,0.012,0.023,0.054,-0.01
EIF4G1 isoform 8 (UniProt Q04637),-0.028,-0.011,0.004,0.006,0.169,0.013,0.028,0.119,0.057,0.067
DCAF16 (UniProt Q9NXF7),-0.036,-0.013,0.059,-0.015,0.063,0.151,0.185,0.042,-0.016,0.024
EXOC5 (UniProt O00471),0.006,-0.022,-0.007,0.056,0.017,0.046,0.08,-0.028,0.118,0.031
FADS3 (UniProt Q9Y5Q0),0.031,-0.002,-0.012,0.031,-0.096,0.01,0.026,-0.069,-0.108,0.042
DNAJB1 (UniProt P25685),0.015,-0.045,-0.003,0.086,-0.03,0.009,0.028,-0.051,0.024,0.024
DUS3L (UniProt Q96G46),0.064,-0.015,-0.01,0.017,-0.023,0.042,0.031,0.036,-0.004,0.021
EIF4E2 (UniProt O60573),-0.089,-0.006,0.061,0.089,0.097,0.126,0.069,0,0.031,0.083
DIAPH1 (UniProt O60610),0.018,-0.05,0.025,-0.049,0.19,0.041,0.062,0.08,0.051,0.077
DHRS3 (UniProt O75911),0.075,-0.037,0.019,0.027,-0.037,-0.078,-0.04,-0.035,-0.051,-0.048
DCAF13 (UniProt Q9NV06),-0.038,0.007,-0.123,-0.067,0.205,-0.117,-0.062,0.089,0.017,-0.084
DNAH5 (UniProt Q8TE73),-0.047,0,0.431 (active),-0.036,-0.021,-0.077,0.014,-0.044,0.012,0.03
DBNL isoform 3 (UniProt Q9UJU6),-0.051,-0.019,0.011,0.113,-0.082,0.07,0.1,-0.006,0.036,0.045
DHX16 (UniProt O60231),-0.014,-0.018,0.024,0.036,-0.002,0.017,0.059,-0.011,0.017,0.032
DNAH11 (UniProt Q96DT5),-0.109,0.064,-0.13,0.044,-0.007,0.199,-0.15,0.17,0.111,-0.051
DBT (UniProt P11182),0.001,-0.017,0.01,-0.015,0.024,-0.011,0.015,-0.042,0.005,-0.033
DOHH (UniProt Q9BU89),0.083,-0.069,0.084,-0.091,-0.144,0.001,-0.059,-0.063,-0.068,-0.274
FAM207A (UniProt Q9NSI2),-0.086,0.11,-0.006,0.024,-0.047,0.038,-0.006,0.44,0.148,-0.036
DNM2 (UniProt P50570),-0.016,-0.043,0.009,0.024,-0.057,0.016,0.033,-0.007,0.036,0.054
DCAF6 isoform 3 (UniProt Q58WW2),0.016,-0.035,-0.034,-0.037,-0.041,-0.032,-0.047,0.011,-0.058,0.008
